Screen size: about 310,000 compounds; about 18,000 (5.8%) were called active. Roughly 22% stayed inconclusive and do not appear here. Calls come from the whole dose curve; as a rule, active = well fitted inhibition curve with a large enough effect; inconclusive = small, poorly fitted or top-dose-only effect, or another doubt; inactive = no such curve, though single readings can be large or run the other way. The entries come from a sample that favours actives as a whole. Where a call stands in place of a potency, no number is given.
Potency is the fitted concentration of half-maximal effect.

The experiment is described as follows: Primary qHTS for delayed death inhibitors of the malarial parasite plastid, 48 hour incubation. The settings on record: P. falciparum luciferase growth in erythrocytes; series mostly up to 28.7 µM. The essentials:
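Luciferase-expressing parasites in RBCs, 2% Hct / 0.1% parasitemia final; RPMI 1640 + 0.5% Albumax; 37 C, 5% CO2, one generation; luminescence read-out, lower signal = inhibition.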
A general note: In qHTS, concentration-response curves come from the screen itself.
In the case of `COC(=O)c1ccc(CSc2ccccc2C)o1`, the Potency result is “inactive”.

For `CCCCc1nc2cc(C(=O)N3CCCCC3CCO)ccc2o1` (stereo unspecified), the Potency entry is “inactive”.

For `COc1cc(/C=C2\CCCc3c2nc2ccccc2c3C(=O)O)cc(Cl)c1O`, the Potency result is “inactive”.

With `CCN(CC)c1ccc(C2C3CCCCC3(O)CCN2CC(=O)Nc2ccccc2)cc1` (stereo unspecified), the Potency result was “inactive”.

For `Nc1cccc(-c2cc(-c3ccccc3)nc(-c3cccc(N)c3)n2)c1`, the Potency is 10.4 µM (active).

Take `O=c1c2ccccc2nc(/C=C/c2ccc(F)cc2)n1-c1ccccc1O`: the Potency is 13.1 µM (active).

As to `Cc1ccnc(NC(=O)CNC(=O)c2ccccc2)c1`, the Potency entry is “inactive”.

As to `CCCc1nc2c(C)cc(-c3nc4ccccc4n3C)cc2n1Cc1ccc(-c2ccccc2C(=O)O)cc1`, the Potency is 3.79 µM (active).

`CCOC(=O)C1(Cc2ccc(O)cc2)NC(c2ccccc2F)C2C(=O)N(C)C(=O)C21` (stereo unspecified): the Potency entry is “inactive”.

As for `Cc1cccc(NC(=O)c2nc[nH]c2C(=O)NCC(=O)OCc2ccccc2)c1`, the Potency result was “inactive”.

On to `CC1CCCN(S(=O)(=O)c2ccc(N(C(=O)c3cnccn3)C(C(=O)NC3CCCCC3)c3cccs3)cc2)C1` (stereo unspecified), for which the Potency is 11.7 µM (active).

Consider `CCc1ccc(-c2cc3c(=O)n(CC(=O)NCCCN4CCN(Cc5ccccc5)CC4)nc(C)n3n2)cc1`, for which the Potency result is “inactive”.

For the compound `CCN(CC)C(=O)COc1coc(CN2CCN(Cc3ccccc3)CC2)cc1=O`, the Potency result was “inactive”.

Take `COc1ccc(S(=O)(=O)N2CCN(C(=O)N(C)C)C2C)cc1` (stereo unspecified): the Potency entry was “inactive”.

For the compound `O=S(=O)(c1ccc(Cl)s1)N1CCC2(CC1)OCCO2`, the Potency entry was “inactive”.

Regarding `Cc1ccc(NC(=O)NNC(=O)c2sccc2-n2cccc2)cc1`, the Potency result was “inactive”.

For `CC1CCC(NC(=O)CNC(=O)c2ccc3ccccc3c2)CC1` (stereo unspecified), the Potency entry is “inactive”.

As for `C#CCOCCOCCOCCNc1nc(N2CCN(C(=O)[C@H](CCC(=O)O)n3cc(C(N)CO)nn3)CC2)nc(N2CCN(C(=O)[C@H](CCCCN)n3cc(C(N)CC(C)C)nn3)CC2)n1` (stereo partly specified), the Potency entry was “inactive”.

On to `O=C(O)[C@@H](S)[C@H](S)C(=O)O`, for which the Potency is 4.26 µM (active).

Regarding `COc1cccc(N(CC(=O)NC2CCCC2)C(=O)Cn2nnc(-c3ccc(C)cc3)n2)c1`, the Potency result was “inactive”.

In the case of `CCCn1c(=N)n(CC(=O)c2ccc(Cl)c(Cl)c2)c2ccccc21`, the Potency was 7.38 µM (active).

Consider `CC1CCCCN1CC(=O)NCc1ccc2c(c1)OCO2` (stereo unspecified), for which the Potency result is “inactive”.

Turning to `COc1cc(OC)cc(C(=O)NCCCn2ccnc2)c1`, the Potency entry is “inactive”.

For `COc1ccc(C(C(=O)NC2CCCCC2)N(C(=O)CCl)c2ccccc2Cl)cc1` (stereo unspecified), the Potency result was “inactive”.

Take `COc1ccccc1N1CCN(Cc2cc(OC)c3c(c2)OCO3)CC1`: the Potency entry was “inactive”.

Consider `Cc1ccc2nc(SCC(=O)NC3CCCC3)[nH]c2c1`, for which the Potency result was “inactive”.

Regarding `COc1ccc(Cl)cc1NC(=O)COc1ccc2c(c1)OCO2`, the Potency result is “inactive”.

Consider `CCCCCn1c(=O)c(C(=O)Nc2c(C)n(C)n(-c3ccccc3)c2=O)c(O)c2ccccc21`, for which the Potency result was “inactive”.

For `O=C(Cn1nnc(-c2ccccc2)n1)NC(=O)NC1CCCC1`, the Potency entry is “inactive”.

With `COC(=O)c1cn(C(=O)c2ccc(Cl)cc2)c2ccccc12`, the Potency result is “inactive”.

As to `CCOc1ccc(NC(=O)c2cccc3c2C(=O)N(CC2CCCO2)C3)cc1` (stereo unspecified), the Potency entry was “inactive”.

On to `Cc1ccccc1N1CCN(C2CCCN(C(=O)c3ocnc3C)C2)CC1` (stereo unspecified), for which the Potency entry was “inactive”.

`COc1cc(/C=N/Nc2nc3ccccc3s2)ccc1O`: the Potency entry was “inactive”.

For `O=S(=O)(Nc1ccc(-c2ccc(N3CCOCC3)nn2)cc1)c1cc(Cl)ccc1Cl`, the Potency entry was “inactive”.

For the compound `COC(=O)C1(O)CC(C(C)C)=NN1C(=O)c1ccc(Cl)cc1` (stereo unspecified), the Potency entry is “inactive”.

For `COc1ccc(N2CCN(c3ccc([N+](=O)[O-])cc3Cl)CC2)cc1`, the Potency entry was “inactive”.

In the case of `CN(C(=O)Cn1nnc(-c2ccc(F)cc2)n1)C1CCS(=O)(=O)C1` (stereo unspecified), the Potency entry was “inactive”.

For `CC1CCCC(C)N1C(=O)COC(=O)COc1ccccc1C#N` (stereo unspecified), the Potency entry was “inactive”.

For the compound `CN(C(=O)c1cccc(OC2CCN(S(=O)(=O)N(C)C)CC2)c1)C1CCOC1` (stereo unspecified), the Potency result was “inactive”.

As for `Cc1cccn2c(=O)nc(SCC(=O)NCc3ccccc3Cl)nc12`, the Potency entry is “inactive”.

Take `COc1cc(C(=O)N2CCN(C/C=C/c3ccccc3)CC2)cc(OC)c1C`: the Potency was 10.4 µM (active).

As to `CCOC(=O)CSc1nnc(NC(=O)C2CC(=O)N(c3ccc(F)cc3)C2)s1` (stereo unspecified), the Potency entry is “inactive”.

In the case of `CC(=O)c1nc2ccccc2n1Cc1ccccc1`, the activity change, negative = inhibition was 18.9% [at 0.00184 µM] (inactive).

For the compound `CCC1CCCCN1CCCNC(=O)c1cc2c(Cl)nc3ccccc3c2s1` (stereo unspecified), the Potency was 11.7 µM (active).

For `O=C(O)c1cccc2c1C(=O)N(C1CCCC1)C2`, the Potency entry was “inactive”.

Regarding `COC(=O)C1=C(c2cccc(OCc3ccccc3)c2)C[C@@H]2CC[C@H]1N2C(=O)NCc1ccc(Br)cc1`, the Potency is 11.7 µM (active).

On to `COc1ccc(-c2nnc(SC(C)C(=O)NC3CC3)o2)cc1` (stereo unspecified), for which the Potency is 10.4 µM (active).

As to `COc1ccc(S(=O)(=O)N2CCCCCC2)cc1C(=O)N(C)Cc1cccc(OC)c1OC`, the Potency is 13.1 µM (active).

Take `CC(=O)Nc1ccc(Nc2ncnc3c2nnn3Cc2ccccc2Cl)cc1`: the Potency result was “inactive”.

`COc1ccc(NC(=O)c2nc(-n3nc(C)cc3C)ccc2Cl)cc1Cl`: the Potency entry was “inactive”.

With `CCN(c1ccccc1)S(=O)(=O)c1ccc(OCC(=O)N2CCCC2)cc1`, the Potency is 9.28 µM (active).

On to `Cc1oc2c(c1C(=O)N1CCOCC1)C(=O)c1ccccc1C2=O`, for which the Potency was 4.15 µM (active).

As for `CC(=O)NC(Cc1c[nH]c2ccccc12)C(=O)NCCc1ccccc1` (stereo unspecified), the Potency result was “inactive”.

In the case of `COc1ccc(NC(=O)C2=CC(c3ccc(OC)c(OC)c3)=NS(=O)(=O)N2C)cc1`, the Potency is 14.7 µM (active).

For the compound `O=C(NCCCN1CCOCC1)C1CCCN(S(=O)(=O)N2CCCCC2)C1` (stereo unspecified), the Potency result is “inactive”.

In the case of `CN(C)CCCNc1c2c(c(C#N)c3nc4ccccc4n13)CCC2`, the Potency entry is “inactive”.

In the case of `Cc1ccc2nc(SCC(=O)N3CCN(c4ccccc4)CC3)nc(=O)n2c1`, the Potency result was “inactive”.

In the case of `COc1ccccc1CNS(=O)(=O)c1cc2c3c(c1)CCC(=O)N3CCC2`, the Potency result was “inactive”.

For the compound `Cc1ccc(S(=O)(=O)NCCC(=O)Nc2cccc(S(N)(=O)=O)c2)cc1C`, the Potency result is “inactive”.

For the compound `CC(C)c1ccc(Nc2ncccc2C#N)cc1`, the Potency entry is “inactive”.

In the case of `COCCNC(=O)C(c1ccc(C)o1)N(Cc1ccccc1)C(=O)Cn1nnc2ccccc21` (stereo unspecified), the Potency result was “inactive”.

For `COc1ccc(N(CC(=O)Nc2ccc(F)c(F)c2)S(=O)(=O)c2c(C)[nH]c(=O)[nH]c2=O)cc1`, the Potency entry was “inactive”.

Take `COC(=O)c1ccc(CSc2nnc(N)s2)o1`: the Potency result was “inactive”.

In the case of `O=C1c2cccc(OCC(=O)N3N=C(c4cccs4)CC3c3ccc(F)cc3)c2CCN1Cc1ccccc1` (stereo unspecified), the Potency is 7.38 µM (active).

Consider `CCCC(C)c1nnc(NC(=O)C2CC(=O)N(c3ccc(OCC)cc3)C2)s1` (stereo unspecified), for which the Potency result is “inactive”.

`Cc1cccc(C(=O)NCCCN(C)CCCNC(=O)c2cccc(C)c2)c1`: the Potency entry is “inactive”.

Take `CS(=O)(=O)N(CC(=O)N1CCCCCC1)c1cccc(Cl)c1Cl`: the Potency entry is “inactive”.

For the compound `NC(=O)c1oc2ccccc2c1NC(=O)CS(=O)(=O)c1ccccc1`, the Potency entry is “inactive”.

In the case of `CCc1c(C)nc2c(OC)cccc2c1Cl`, the Potency entry was “inactive”.

Consider `CC(=O)Oc1ccc(-c2nc3c(C)cccc3c(=O)o2)cc1`, for which the Potency entry is “inactive”.

On to `COc1nc(N=C(N)N)nc2c(C)cccc12`, for which the Potency was 1.65 µM (active).

For the compound `O=C(C1CCC(=O)N(C2CC2)C1)N1CCN(c2ccc(Cl)cc2)CC1` (stereo unspecified), the Potency entry is “inactive”.

Turning to `Cc1ccc(S(=O)(=O)N2CCCCC2)cc1C(=O)N1CCN(CCO)CC1`, the Potency entry is “inactive”.

As for `CC(CC(=O)Nc1ccc(F)cc1F)S(=O)(=O)c1ccc2c(c1)NC(=O)CO2` (stereo unspecified), the Potency result is “inactive”.

`O=[N+]([O-])c1cc(C(F)(F)F)ccc1NCCc1ccncc1`: the Potency result was “inactive”.

`COc1ccc(C(=O)NCc2nnc(SCC(=O)Nc3cccc(OC)c3)o2)cc1`: the Potency entry is “inactive”.

With `Cc1ccc(Cc2nnc(SCC(=O)Nc3ccc(C)cc3C)[nH]c2=O)cc1`, the Potency entry was “inactive”.

In the case of `COc1cc(C2C(C#N)=C(C)NC3=C2C(=O)CC(C)(C)C3)ccc1O` (stereo unspecified), the Potency was 10.4 µM (active).

As for `CCC1C(C#N)=C(SC)NC2=C1C(=O)CC(C)(C)C2` (stereo unspecified), the Potency result is “inactive”.

In the case of `CC(=O)C1=C(C)NC2=C(C(=O)CC(C)(C)C2)C1C` (stereo unspecified), the Potency entry was “inactive”.

Regarding `CC(=O)Nc1c2c(nn1-c1cccc(C)c1)CSC2`, the Potency result was “inactive”.

For `COc1ccc(S(=O)(=O)n2cnc3ccccc32)c(C)c1`, the Potency result is “inactive”.

With `O=S(=O)(c1ccccc1)N(Cc1cccc(F)c1)c1ccccc1`, the Potency result was “inactive”.

Take `COc1ccc(NC(=O)COc2ccc(C(=O)c3ccc(F)cc3)cc2)cc1S(N)(=O)=O`: the Potency result was “inactive”.

Take `Cc1cc(=O)oc2c3c(cc(OCC(=O)N[C@H](C(=O)O)c4ccccc4)c12)OC(C)(C)CC3`: the Potency entry was “inactive”.

On to `Cc1ccc(C)c(NC(=O)C2CCCN2C(=O)OC(C)(C)C)c1` (stereo unspecified), for which the Potency result is “inactive”.

For `CCOC(=O)N1CCC(NC(=O)c2cnn3ccccc23)CC1`, the Potency result is “inactive”.

Regarding `Cc1ccc(-n2ncc(C(=O)NC3CC3)c2C2CCN(C(=O)OC(C)(C)C)CC2)c(C)c1`, the Potency is 10.4 µM (active).

For `O=C(COC(=O)c1cccc(Cl)c1)Nc1ccc2[nH]c(=O)[nH]c2c1`, the Potency entry is “inactive”.

Consider `CCCS(=O)(=O)Nc1ccc(-c2cn3c(n2)SCC3)cc1`, for which the Potency result was “inactive”.

Consider `Cc1ccc(NC(=O)Cn2c(C)csc2=O)cc1`, for which the Potency result is “inactive”.

As to `CCC(=O)Nc1ccc2c(c1)nc(CCN1CCN(c3ccccn3)CC1)n2C`, the Potency entry is “inactive”.

Take `Cn1c(CCN2CCCCCC2)nc2cc(NC(=O)Nc3ccccc3)ccc21`: the Potency was 3.29 µM (active).

For `CCC(=O)Nc1ccc2c(c1)nc(CCN1CCN(C)CC1)n2C`, the Potency result is “inactive”.

As to `O=C(NC1CCCCC1)C1CCC(CNS(=O)(=O)c2ccccc2)CC1` (stereo unspecified), the Potency result was “inactive”.

Take `CC(C)Oc1ccc(S(=O)(=O)N2CCOCC2)cc1NC(=O)C1CSC2(C)CCC(=O)N12` (stereo unspecified): the Potency was 9.28 µM (active).

On to `CCN(CC)S(=O)(=O)c1ccc(N2CCOCC2)c(NC(=O)C2CSC3(C)CCC(=O)N23)c1` (stereo unspecified), for which the Potency entry is “inactive”.

As to `CC(C)Oc1ccc(S(=O)(=O)N2CCOCC2)cc1NC(=O)C1CCCC1`, the Potency result was “inactive”.

Consider `Cc1ccc(NC(=O)CSc2nn3c(=O)c(C)nnc3s2)cc1Cl`, for which the Potency was 13.1 µM (active).

Consider `Cc1ccc(NC(=O)CSc2nnc(CNC(=O)c3ccccc3F)o2)cc1Cl`, for which the Potency entry was “inactive”.

As for `Cc1ccc(NC(=O)C/C(N)=N/O)cc1Cl`, the Potency result was “inactive”.

The values are drawn from PubChem BioAssay AID504832 (National Center for Advancing Translational Sciences (NCATS), 2011).
